7 compounds from PubChem BioAssay can be followed below.

A short description of assay [1]: liver-stage malaria parasite growth inhibition, primary screen, cell-based, HepG2, luciferase luminescence, HepG2 viability (AID 624349).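 Further: 100% = mean of DMSO negative control wells on the same plate.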 The following applies: P. berghei liver stage in HepG2, luciferase luminescence, concentration not given here; parasite load remaining: stronger effect = lower value; viability: measured here: HepG2 viability without parasites.
Assay [2] in a line: differential killing of epithelial or mesenchymal cells, primary screen, imaging, PC-3E GFP, TEM4-18 mCherry, co-culture (AID 1345086;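 active means compounds killing one labelled cell type while sparing the other, by normalised counts and ratio limits, not self-fluorescent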;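 on all read-outs here: cells exposed to compound for 72 h before imaging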;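 on red/green cell ratio (normalised): normalised mesenchymal count divided by normalised epithelial count so high means epithelial killing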). The following applies: imaging cell counts, at 1 µM; for red/green cell ratio (normalised): actives lie on both sides, counts scaled to control wells, 1 = unselective.
A short description of assay [3]: sensitizers of A549 cells to miR-34 induction, primary screen, imaging, A549 dox-inducible miR-34, nuclei and caspase counts (AID 1347080;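 active means compounds whose cell count with miR-34 switched on is under 0.7 times the count with it off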). As to conditions: A549 miR-34 inducible, Hoechst nuclei count, 48 h.
Where [4] appears, read: measured here: epithelial PC-3E GFP cell survival.
Where [5] appears, read: measured here: mesenchymal TEM4-18 mCherry cell survival.
The mark [6] stands for this setting: stronger effect = lower value, cell number ratio, induced over uninduced.
[7] abbreviates: measured here: relative caspase fold change +Dox/-Dox.
[8] abbreviates: measured here: total cells with miR-34 induction, stronger effect = lower value.
Setting [9] is: measured here: total cells without miR-34 induction.

Each structure is given as a SMILES string. Where “and” joins values, the source holds several entries; their conditions need not be identical. Identical values can stand only once. Calls of active or inactive are those of the source. Unless noted, no stated cut-off is given here; in the data, active means parasite load remaining mostly below about 12% (no sharp cut-off); inactive means mostly above about 10%.

What is called viability is a read-out of living cells in per cent, often relative to untreated cells. For `C[C@]12C=CC(=O)C=C1CCC1C2[C@@H](O)C[C@@]2(C)C1CC[C@]2(O)C(=O)COC(=O)CCC(=O)O` (stereo partly drawn), in assay [1], the parasite load remaining was 61.5% (inactive). In addition, in assay [1], the viability came to 98%. Further, the red/green cell ratio (normalised) in assay [2] was 0.99 (inactive). Also, the normalised cell number in assay [2] (setting [4]) worked out at 1.15; in assay [2] (setting [5]), 1.14. Besides, the fold change in assay [3] (setting [6]) was 0.822 (inactive); in assay [3] (setting [7]), 2.28. In addition, the cell count in assay [3] (setting [8]) amounted to 7880; in assay [3] (setting [9]), 9580.
On to `N[C@H](Cc1cc(I)c(Oc2ccc(O)c(I)c2)c(I)c1)C(=O)O`, for which the parasite load remaining in assay [1] is 45.9% (inactive). In addition, the viability in assay [1] turned out to be 99.9%. Moreover, the red/green cell ratio (normalised) in assay [2] is 0.97 (inactive). The normalised cell number came out at 1.02 in assay [2] (setting [4]) and 0.99 in assay [2] (setting [5]). In addition, the results for the fold change in assay [3] (setting [6]) and in assay [3] (setting [7]) were 0.92 (inactive) and 1.64, respectively. For the same compound, the cell count in assay [3] (setting [8]) is 11400; in assay [3] (setting [9]), 12400.
On to `CCOC(=O)C(C)(N)Cc1ccc(O)c(O)c1` (stereo not drawn), for which the parasite load remaining in assay [1] was 15% (inactive). Also, the viability in assay [1] came to 103%. Also, the red/green cell ratio (normalised) in assay [2] was 1.25 (inactive). For the same compound, the normalised cell number in assay [2] (setting [4]) is 0.9; in assay [2] (setting [5]) it was 1.12. Further, the fold change in assay [3] (setting [6]) was 0.926 (inactive); in assay [3] (setting [7]) it was 3.34. Also, the cell count in assay [3] (setting [8]) was found to be 12200; in assay [3] (setting [9]), 13200.
With `CC1(C)O[C@@H]2CC3C4C[C@H](F)C5=CC(=O)C=C[C@]5(C)[C@@]4(F)[C@@H](O)C[C@]3(C)[C@]2(C(=O)CO)O1` (stereo partly drawn), the parasite load remaining in assay [1] is 74.8% (inactive). In addition, the viability in assay [1] was 92.9%. The red/green cell ratio (normalised) in assay [2] was 1.12 (inactive). The normalised cell number in assay [2] (setting [4]) was 1.2; in assay [2] (setting [5]) it was 1.35. For the same compound, the fold change was 0.898 (inactive) in assay [3] (setting [6]) and 0.891 in assay [3] (setting [7]). Besides, the cell count was 7030 in assay [3] (setting [8]) and 7830 in assay [3] (setting [9]).
Turning to `CC(=O)OCC(=O)[C@@]12OC(C)(C)O[C@@H]1CC1C3C[C@H](F)C4=CC(=O)C=C[C@]4(C)[C@@]3(F)[C@@H](O)C[C@@]12C` (stereo partly drawn), the parasite load remaining in assay [1] was 117% (inactive) and 83.7% (inactive). For the same compound, the viability in assay [1] is 77.1% and 96.2%. Also, the red/green cell ratio (normalised) in assay [2] was 1.1 (inactive). Also, the values for the normalised cell number in assay [2] (setting [4]) and in assay [2] (setting [5]) were 1.15 and 1.26, respectively. For the same compound, the fold change is 0.893 (inactive) in assay [3] (setting [6]) and 0.979 in assay [3] (setting [7]). The cell count was 6960 in assay [3] (setting [8]) and 7790 in assay [3] (setting [9]).
Turning to `COc1cc(NS(C)(=O)=O)ccc1Cc1c2ccccc2nc2ccccc12`, the parasite load remaining in assay [1] is 41.6% (inactive). Besides, the viability in assay [1] came to 143%. Moreover, in assay [2], the red/green cell ratio (normalised) was 0.96 (inactive). Also, the normalised cell number in assay [2] (setting [4]) is 0.32; in assay [2] (setting [5]) it was 0.31. The fold change in assay [3] (setting [6]) was 0.911 (inactive); in assay [3] (setting [7]), 3.12. For the same compound, the values for the cell count in assay [3] (setting [8]) and in assay [3] (setting [9]) were 3640 and 4000, respectively.
Turning to `CCCCCCCCCCCCCCCC(=O)OC[C@H](NC(=O)C(Cl)Cl)[C@H](O)c1ccc([N+](=O)[O-])cc1`, the parasite load remaining in assay [1] is 77.1% (inactive). Moreover, in assay [1], the viability was found to be 134%. Moreover, in assay [2], the red/green cell ratio (normalised) is 1.04 (inactive). Besides, the normalised cell number in assay [2] (setting [4]) is 1.01; in assay [2] (setting [5]), 1.06. Further, the results for the fold change in assay [3] (setting [6]) and in assay [3] (setting [7]) were 0.906 (inactive) and 2.23, respectively. Also, the cell count came to 10500 in assay [3] (setting [8]) and 11500 in assay [3] (setting [9]).
